# Bioassay records from PubChem.
# A selection: hits, their analogues and other compounds. The true share with any hit is near 3.5%.
# Anthrax LF prot = blocks Bacillus anthracis lethal factor protease. P15917. multiplex microsphere protease cleavage assay, LF. inhibition, % at 10 µM. hit rate 0.12% among 360,000. AID 588501; also: plate controls were buffer without enzyme for full effect and enzyme alone for no effect
# Bead autofluor = flagged as autofluorescent in microsphere protease counterscreen | compound autofluorescence counterscreen, microsphere flow cytometry; hits give high values | hit rate 3.1% among 360,000 | fluorescence intensity (test concentration not listed) | AID 624483; in the data active = fluorescence intensity above about 16000; inconclusive = no clear call, values can overlap the other calls
# BoNT F protease = BoNT F light chain protease inhibition; Multiplex microsphere protease cleavage assay, flow cytometry; inhibition, % at 10 µM; hit rate 0.22% among 360,000; AID 588497; in the data active = inhibition above about 35%, passing the limit was not always enough; inconclusive = no clear call, values can overlap the other calls; also: plate controls were buffer without enzyme for full effect and enzyme alone for no effect
# BoNT A protease = inhibitors of Botulinum neurotoxin A light chain protease | multiplex microsphere protease substrate cleavage, flow cytometry | inhibition, % at 10 µM | AID 588499 | hit rate 0.17% among 360,000; also: plate controls were buffer without enzyme for full effect and enzyme alone for no effect
# * marks the source's active call; other numbers are inactive results; ? = inconclusive. Rule as the data show it, unless noted: active = inhibition above about 30%; inconclusive = no clear call, values can overlap the other calls; inactive = below that.
SMILES,Anthrax LF prot,Bead autofluor,BoNT F protease,BoNT A protease
Cc1ccc(C)c(S(=O)(=O)Nc2ccc(C(=O)N3CCCCC3)cc2)c1,5,4355,-3,0
O=S(=O)(N/N=C1\CC(c2ccccc2)Oc2ccccc21)c1ccccc1 (stereo not given),0,3731,-8,-1
Cc1cc(=O)[nH]c2nnc(-c3ccc(Cl)cc3)n12,-13,3963,?,1
O=C(Nc1ccc(Cl)cn1)c1cccc2c(Br)cccc12,-5,3908,?,0
Cc1ccc(-c2csc(NC(=O)CSc3ncn(-c4ccccc4)n3)n2)cc1,-6,4310,-8,-1
CC(=O)Nc1ccc(NC(=O)c2cc(=O)c3ccccc3o2)cc1,2,5241,-4,2
CCOc1ccc(C2CC(c3ccccc3)Nc3nc(N)nn32)cc1 (stereo not given),3,18914*,5,?
O=C(c1ccc(Cl)c(Cl)c1)c1cnc(Nc2ccccc2)s1,-1,16510*,-1,0
CCN(CC)C(=O)C1CC(c2ccc(OC)cc2)=NO1 (stereo not given),0,20968*,-1,-1
CN(C)CC(C)(C)CNC(=O)c1cc(=O)c2ccccc2o1,-1,21817*,3,2
CC(=O)Nc1cncc(-c2cccc(C(=O)N3CCOCC3)c2)n1,1,4158,0,0
O=c1cc[nH]c2cccc(Cc3ccccc3)c12,-4,24296*,-2,-2
Fc1ccc(CSc2nnc(-c3cnccn3)n2Cc2ccco2)cc1,1,24676*,-4,-3
CCOc1ccccc1C(=O)NCCc1cnc[nH]1,1,4176,-25,-4
Cc1cc(NC(=O)CSc2nnc(-c3ccc(S(=O)(=O)N4CCCC4)cc3)n2C)no1,-1,7416,-1,1
Cc1ccc(C(=O)Nc2ccc(S(=O)(=O)N3CCc4ccccc43)cc2)o1,-7,23775*,-3,?
Cc1cc(NC(=O)c2c(F)cccc2Cl)n(-c2nc3ccccc3[nH]2)n1,0,2956,-4,0
CC(C)c1nnc(NC(=O)c2cccc(NC(=O)C(F)(F)F)c2)s1,-5,4659,-5,0
CCn1c(SCC(=O)N2CCN(c3ccccc3)CC2)nnc1-c1cc2cc(Cl)ccc2o1,-3,22674*,0,?
CCOC(=O)C1CCCN(CC(=O)N(C)c2c(N)n(Cc3ccccc3)c(=O)[nH]c2=O)C1 (stereo not given),-2,?,-14,-3
CCCCCCN1C=CC(=C/C=C(\C#N)C(=O)OCC)C=C1,0,24837*,-16,-10
O=[N+]([O-])c1ccc(Cl)c(/C=N/N2CCN(Cc3ccccc3)CC2)c1,-9,21691*,1,1
COCCn1c(COc2ccc(Cl)cc2)nnc1SCC(N)=O,-1,22516*,3,2
COc1ccc(C)cc1NC(=O)CN1CCN(S(=O)(=O)c2ccc3ccccc3c2)CC1,3,3702,2,1
CCOC(=O)N1CCC(NC(=O)C2CCN(C(=O)N3CC(C)Oc4ccccc43)CC2)CC1 (stereo not given),0,16437*,1,-1
SMILES,Anthrax LF prot,Bead autofluor,BoNT F protease,BoNT A protease
COC(=O)CCCCC1SCC2NC(=O)NC21O (stereo not given),4,4177,79*,10
CCC(C)(C)NC(=O)C1CCN(c2nc(C)cc(C)n2)CC1,-1,16929*,-1,-1
Cc1ccc(S(=O)(=O)CC(CN2CCOCC2)N2CCOCC2)cc1 (stereo not given),0,2503,-2,0
Cc1c(NC(=O)/C=C/c2cccs2)c(=O)n(-c2ccccc2)n1C,0,22938*,-1,0
Cn1c(=O)oc2cc(S(=O)(=O)N3CCC4(CC3)OCCO4)ccc21,-2,22987*,3,3
O=c1ccnc(SCn2nnc3ccccc3c2=O)[nH]1,-1,21117*,3,3
CCN(CC)c1ccc(NC(=O)c2ccc(=O)[nH]c2)cc1S(=O)(=O)Nc1ccccc1OC,-2,4137,4,0
COc1ccc(C2N(C(=O)N3CCOCC3)CCN2S(=O)(=O)c2ccc(C)cc2)cc1 (stereo not given),1,22397*,-1,0
COc1ccccc1N1C(=O)CC(Sc2n[nH]c(-c3cccc(C)c3)n2)C1=O (stereo not given),-1,2425,0,0
COc1ccc(N(C)C(=O)Cc2c(C(=O)O)[nH]c3ccccc23)cc1,8,3516,-1,-2
CCOC(=O)/C(=N\Nc1cc(C(F)(F)F)ccc1Cl)N(CC)CC,-8,20400*,-3,0
Cc1cc(C(=O)NCCCOC(C)C)c2ccccc2n1,1,22118*,2,0
O=C(NCc1cccnc1)C1CCN(S(=O)(=O)c2cccnc2)CC1,4,5997,6,0
COc1ccc(OC)c(NC(=O)c2cccc(NC(=O)c3ccccc3)c2)c1,13,3617,?,-4
Cc1ccccc1-c1noc(-c2ccc(O)cc2)n1,-1,6563,-3,-2
CCn1c(Cc2ccccc2)nnc1SCC(=O)Nc1nc(C)c(C)s1,0,21539*,6,2
CCC1(c2ccccc2)NC(=O)N(CC(=O)NC2(C#N)CCCCC2)C1=O (stereo not given),-3,4351,1,1
Fc1ccc(-c2nnc3sc(C4COc5ccccc5O4)nn23)cc1 (stereo not given),-7,8024,1,0
Cc1ccc(NC(=O)NC2C(NC(=O)Nc3ccc(C)cc3)N(C)C(=O)N2C)cc1 (stereo not given),-17,18428*,17,?
CCOC(=O)c1c(N)sc(C(=O)N2CCOCC2)c1C,2,11163,0,0
CCN(CC)S(=O)(=O)c1ccc(NC(=O)c2ccccc2N(C)S(C)(=O)=O)cc1,-7,21922*,3,?
CC(=O)Nc1cccc(NC(=O)CSc2nc(C)c(C)c(C)c2C#N)c1,0,21241*,5,?
c1ccc2c(c1)OCC(c1nn3c(Cn4nnc5ccccc54)nnc3s1)O2 (stereo not given),2,16268*,1,?
COc1cccc(-c2nc(CS(=O)CC(=O)N3CCC4(CC3)OCCO4)c(C)o2)c1 (stereo not given),1,21075*,-4,?
Cc1cc(N=Nc2ccccc2)cc(C)c1NC(=O)C(F)(F)F,0,2938,-4,0
SMILES,Anthrax LF prot,Bead autofluor,BoNT F protease,BoNT A protease
Cc1ccccc1S(=O)(=O)Cc1ccc(C(=O)NC(C)c2ccc3c(c2)OCCO3)o1 (stereo not given),0,5946,-6,0
CCOc1ccccc1N(C)C(=O)c1cc2c(=O)n(CC)c3ccccc3c2s1,2,3097,4,0
CCN1CCN(C(=O)c2ccc(N3CC4CC(C3)c3cccc(=O)n3C4)c(NC(=O)c3cc(OC)cc(OC)c3)c2)CC1 (stereo not given),2,6188,-2,0
Cc1ccc(C(O)c2ncc(-c3ccccc3Cl)[nH]2)c(C)c1 (stereo not given),2,3939,-1,0
c1ccc(-c2nc(-c3ccco3)cs2)nc1,1,22107*,1,1
CNC(=O)N(C1=NCC(C)S1)c1ccc(F)cc1F (stereo not given),-3,23465*,-5,?
